# ATXN viability: Viability Counterscreen for Primary qHTS for Inhibitors of ATXN expression. S2 cells (HEK-293 line with an ATXN2-luciferase reporter) viability, CellTiter-Fluor protease fluorescence, 24 h. Potency, µM (top dose mostly 56.7 µM), hits mostly cytotoxic. hit rate 0.49% among 400,000. AID 651635, 2014; also: nearly all actives have a fitted effect of over 40% in size
# KB-V1 cytotox: qHTS assay for MDR1-selective chemotherapeutics: Primary screen using the drug-selected MDR subline cells KB-V1 | Potency, µM (doses to about 46.1 µM), hits mostly cytotoxic | hit rate 3.4% among 400,000 | AID 1347076, 2019 | KB-V1 MDR cells viability, CellTiter-Glo, 72 h; also: nearly all actives have a fitted effect of over 60% in size
#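 Cytotoxicity via CellTiter-Glo luminescence after 72 h compound exposure at 37 degrees C. Cells: drug-selected KB-V1 line, DMEM phenol-red free plus 10% FBS. Compounds tested at multiple concentrations; normalized data fitted to concentration-effect curves.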
# ATXN2 expr inh: Primary qHTS for Inhibitors of ATXN expression. HEK-293 ATXN2-luciferase reporter, luminescence, 24 h. Potency, µM (top dose mostly 57 µM), actives largely listed as inhibitors. hit rate 0.72% among 360,000. AID 1745845, 2022; also: nearly all actives have a fitted effect of over 55% in size
#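 ATXN2-luciferase reporter cells (luciferase flanked by upstream and downstream ATXN2 gene portions) were treated 24 h at 37 °C with compounds at up to 57 uM. SteadyGlo luminescence gave expression; GF-AFC fluorescence gave viability.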
# HT1080NT lethal: qHTS for induction of synthetic lethality in tumor cells producing 2HG: qHTS for the HT-1080-NT fibrosarcoma cell line; HT-1080-NT fibrosarcoma viability, CellTiter-Glo ATP luminescence, 48 h; Potency, µM (top dose mostly 46.1 µM), most hits filed as cytotoxic; hit rate 1.6% among 360,000; AID 686970, 2013;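 also: NT is the 2HG producing partner of a matched IDH1 knockdown line; nearly all actives have a fitted effect of over 55% in size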
#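 HT-1080-NT fibrosarcoma cells (2HG-overproducing), 750 cells/well in RPMI with 5% FBS, dosed after 2 h and incubated 48 h at 37C. CellTiter-Glo luminescence normalized to DMSO and no-cell wells; concentration-response curves fitted and classed.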
# HT1080 IDH1KD tx: qHTS for induction of synthetic lethality in tumor cells producing 2HG: qHTS for the HT-1080-IDH1KD cell line. HT-1080 IDH1 knockdown viability, ATP luminescence, 48 h. Potency, µM (doses to about 46.1 µM), most hits filed as cytotoxic. hit rate 2% among 360,000. AID 686971, 2013
#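 Luminescent ATP read-out (CellTiter-Glo, 10 min at room temperature) after 48 h compound exposure at 37 °C gave viability of IDH1-knockdown HT-1080 cells. Activity was normalised to DMSO and cell-free wells, then fitted as concentration-response curves.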
# KB-3-1 tox: qHTS assay for MDR1-selective chemotherapeutics: Primary screen using the parental adenocarcinoma cell KB-3-1 | Potency, µM (highest dose often 46.1 µM), most hits filed as cytotoxic | hit rate 1.4% among 400,000 | KB-3-1 viability, CellTiter-Glo ATP luminescence, 72 h; also: nearly all actives have a fitted effect of over 60% in size
#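 Screening of KB-3-1 cells (DMEM, 10% FBS, phenol-red free) ran from lowest to highest compound concentration; after 72 h at 37 °C viability was read luminescently and curves fitted.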
# A number is an active result; – = inactive; ? = inconclusive; · = no result shown; [ ] = another dose, or the depositor's remark. Compounds with a hit are over-represented: about 6.2% of the library has one in this group of screens. Calls follow the shape of the dose curve; as a rule, active = well fitted curve in the direction sought with a large enough effect; inconclusive = small, poorly fitted or top-dose-only effect, or another doubt; inactive = no such curve, though single readings can be large; an effect the other way counts as inactive or inconclusive.
SMILES,ATXN viability,KB-V1 cytotox,ATXN2 expr inh,HT1080NT lethal,HT1080 IDH1KD tx,KB-3-1 tox
COc1cc(-c2nnc(SCC(=O)N3CCCc4ccccc43)o2)cc(OC)c1OC,?,2.6µM,–,·,·,–
O=C(CCC1N=C2c3ccccc3N=C(SCc3ccccc3Cl)N2C1=O)N1CCN(c2ccccc2)CC1 (stereo not given),–,–,–,·,·,–
Cc1nc(N)nc(N)c1/C=C/C(C)(C)c1ccc(Cl)cc1,–,?,?,0.029µM,0.0082µM,?
O=S1(=O)CCO[C@H]2CCCC[C@@H]2N1Cc1ccccc1F,·,–,·,·,·,–
COc1ccc(NC(=O)CSc2ccccn2)cc1OC,–,–,–,–,–,–
CCN(c1cccc(C)c1)S(=O)(=O)c1ccc2c(c1)CCN2C(C)=O,?,23µM,?,?,?,?
O=C(Nc1cccc(Cl)c1)Nc1nnc(CSCCOc2ccc(Cl)cc2)s1,–,–,?,16.4µM,18.4µM,?
Cc1cccc(NC(=O)C(=O)NCC(c2cccnc2)N2CCc3ccccc32)c1C (stereo not given),·,–,·,·,·,–
CCOc1ccc(Nc2nc3c(c(=O)[nH]2)CCC3)cc1,–,?,?,?,–,–
O=C(CSc1nc(C2CC2)nc2ccccc12)N1c2ccccc2Sc2ccc(C(F)(F)F)cc21,–,18µM,–,–,–,?
Cc1cnc(C)c(N(C)NC(=S)Nc2ccccc2)n1,–,–,–,–,–,–
Cc1ccc(C)c(N2CCN(C(=O)Cc3ccc(-n4c(=O)[nH]c5ccsc5c4=O)cc3)CC2)c1,–,–,–,–,–,–
COc1cccc(/C=c2\s/c(=C\C(=O)C(C)(C)C)[nH]c2=O)c1,?,15µM,–,–,–,?
Cc1ccc(-c2cnc(NCc3c(F)cccc3Cl)n2C)cc1,–,–,–,·,·,–
Cc1ccccc1C1N=C2Oc3ccccc3C=C2C(=O)N1 (stereo not given),·,4.1µM,–,–,–,7.3µM
c1cncc(OC2CCN(Cc3ccc4c(c3)CN(Cc3ccc5c(c3)CCO5)CCO4)CC2)c1,–,·,·,·,·,·
CCOC(=O)C1CCN(C(=O)C2CCN(C3=NS(=O)(=O)C(c4ccc(C)c(C)c4)=C3C)CC2)CC1,·,–,·,·,·,–
COc1ccc(NC(=O)c2c(Nc3ccccc3)sc(C(=O)c3ccc(F)cc3)c2N)cc1,–,?,?,?,?,2.06µM
Cc1ccc(C2NC(=O)c3ccccc3N2)s1 (stereo not given),–,7.3µM,–,?,15µM,4.6µM
Cc1ccc(NC(=O)CSc2ncnc3ccccc23)cc1S(=O)(=O)N1CCCCC1,?,–,?,–,?,–
COc1ccc(C)cc1Nc1n[n+](-c2ccccc2)c(-c2ccc(SC)cc2)s1,–,?,–,?,18.4µM,?
COc1cnc(-c2ccccn2)nc1Sc1ccc(F)cc1,–,–,–,21µM,–,–
CC(=O)C1=C(O)CC(c2ccccc2)CC1=NCCc1c(C)[nH]c2ccc(C)cc12 (stereo not given),–,–,–,–,–,–
CC(=O)C1=NN(c2ccccc2)C(c2cccs2)N1c1ccc(N(C)C)cc1 (stereo not given),?,–,?,7.08µM,2.51µM,?
Cc1nc2ccc(NC(=O)c3ccccc3)cc2s1,–,–,–,–,–,–
CC1=C(C(=O)OCC2CCCO2)C(c2cccc(C(F)(F)F)c2)C2=C(CC(c3ccco3)CC2=O)N1 (stereo not given),·,?,·,–,?,15.8µM
COc1ccc(N2CCN(C(=O)c3cccc(S(=O)(=O)N4CCc5ccccc54)c3)CC2)cc1,–,–,?,–,–,–
Cc1cccc(C(=O)Nc2ccccc2SCC(=O)Nc2ccc(C)c(Cl)c2)c1,?,?,?,–,?,12µM
NC(=O)c1oc2ccccc2c1NC(=O)c1ccc(F)cc1,–,–,–,–,–,–
Cc1cc(C)cc(-n2c(SCC(=O)N3CCc4ccccc43)nc3c([nH]c4ccccc43)c2=O)c1,–,–,–,·,·,–
